Compound activity deposited in PubChem BioAssay by National Center for Advancing Translational Sciences (NCATS).
HTT ATP protect – Huntington cell model cytoprotection by ATP luminescence; PC12 HTT-Q103 induced, cytoprotection, ATP luminescence, 40 h; Potency, µM (top dose mostly 56.4 µM), most hits filed as activators; 230,000 compounds, 0.14% hits; further: nearly all actives have a fitted effect of over 45% in size
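Quantitative HTS on tebufenozide-induced (100 nM) PC12 cells expressing HTTQ103 exon 1–GFP; compounds tested as a concentration series; survival measured via cellular ATP.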
ALDH1A1 block – ALDH1A1 (human) enzyme inhibition | Potency, µM (highest dose often 75.3 µM), usual class: inhibitors | Purified ALDH1A1, NADH fluorescence, propionaldehyde substrate | 220,000 compounds, 7.3% hits | P00352; active means well fitted inhibition curve with a large enough effect, not every such curve was filed as active; inconclusive means small, poorly fitted or top-dose-only effect, or another doubt; inactive means no such curve, though single readings can be large or run the other way
Target sequence (P00352 whole entry, looked up): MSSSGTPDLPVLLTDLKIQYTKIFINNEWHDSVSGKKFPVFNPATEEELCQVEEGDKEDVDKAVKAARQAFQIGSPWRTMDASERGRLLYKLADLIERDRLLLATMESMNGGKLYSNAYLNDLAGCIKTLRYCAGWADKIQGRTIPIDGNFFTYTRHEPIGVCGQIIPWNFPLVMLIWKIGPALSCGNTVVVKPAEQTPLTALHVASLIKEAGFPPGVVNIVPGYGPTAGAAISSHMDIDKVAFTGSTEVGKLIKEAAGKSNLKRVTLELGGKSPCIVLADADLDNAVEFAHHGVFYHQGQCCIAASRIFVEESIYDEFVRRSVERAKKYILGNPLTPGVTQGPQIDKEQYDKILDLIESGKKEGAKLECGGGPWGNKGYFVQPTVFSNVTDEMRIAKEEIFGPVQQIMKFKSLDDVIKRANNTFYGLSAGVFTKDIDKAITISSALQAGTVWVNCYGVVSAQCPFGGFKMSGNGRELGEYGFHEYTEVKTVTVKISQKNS
HttQ103 aggreg – inhibitors of mutant huntingtin aggregate formation in PC12 cells; AID 1688; 220,000 compounds, 1.1% hits; Potency, µM (highest dose often 46.1 µM), usual class: inhibitors; PC12 HttQ103-GFP aggregates, Acumen cytometry, 40 h; further: nearly all actives have a fitted effect of over 60% in size
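Aggregate formation scored by laser-scanning cytometer (488 excitation, 500–530 emission) in lysed PC12 cells expressing Q103-GFP after 100 nM tebufenozide induction; library tested in dose series, with ATPLite reagent added in the multiplex.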
CBFb-RUNX1 inh – blocks binding between human CBF-beta and RUNX1; Potency, µM (doses to about 59.8 µM), actives largely listed as inhibitors; 230,000 tested, under 10 active; AlphaScreen CBFb-His/RUNX1-biotin binding, biochemical
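CBF-beta (His) and RUNX1 (biotin), 30 nM each; 20 min preassociation; + compound, 15 min; + beads 50 ng each (Ni, streptavidin), 90 min; RT; AlphaScreen read.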
HPGD block – blocks human HPGD enzyme activity; P15428; purified HPGD, NADH fluorescence kinetic, PGE2 substrate; Potency, µM, actives largely listed as inhibitors; 150,000 compounds, 4.3% hits; AID 894; active means well fitted inhibition curve with a large enough effect, not every such curve was filed as active; inconclusive means small, poorly fitted or top-dose-only effect, or another doubt; inactive means no such curve, though single readings can be large or run the other way
Target sequence (P15428 whole entry, looked up): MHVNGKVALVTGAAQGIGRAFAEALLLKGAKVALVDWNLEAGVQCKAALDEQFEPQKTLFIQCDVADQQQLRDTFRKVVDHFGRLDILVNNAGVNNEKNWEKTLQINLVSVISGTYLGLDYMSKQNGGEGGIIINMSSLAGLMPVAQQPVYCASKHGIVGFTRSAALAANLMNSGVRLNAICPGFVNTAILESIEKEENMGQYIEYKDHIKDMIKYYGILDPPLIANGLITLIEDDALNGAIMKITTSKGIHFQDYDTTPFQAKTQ
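NADH formation kinetics: reaction with 30 uM PGE2 and 1 mM NAD+ (final), 20 nM enzyme, Tris-HCl pH 8 with Tween 20, after 15 min compound preincubation at room temperature. Fluorescence change, last versus first of five reads.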
PNC inhibitor – blocks assembly of the perinucleolar compartment. activity change (PNC), negative = inhibition, % at 10 µM. PC3M PTB-GFP, PNC prevalence imaging, 16 h; stronger effect = lower value. 140,000 compounds, 3.1% hits;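 active means readout at or below -70, meaning at least 70% loss of cells showing the perinucleolar compartment, a nuclear body marking cancer cells; inconclusive means readout between -30 and a set limit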
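PC3M cells stably expressing PTB-GFP, 750–1000 cells/well, treated 16 h at 37 °C with compound (23 nl of library stock), in duplicate. After paraformaldehyde fixation and Hoechst stain, imaged at 20x; PNC prevalence scored by image analysis.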
Of the large screens only hits and unclear results are named; the others gave an inactive call. Compounds with a hit are over-represented: about 11% of the library has one in this group of screens. Unless noted, the call rests on the fitted dose curve; in most records, active means well fitted curve in the direction sought with a large enough effect; inconclusive means small, poorly fitted or top-dose-only effect, or another doubt; inactive means no such curve, though single readings can be large; an effect the other way counts as inactive or inconclusive.

COc1ccc(C(=O)NC(=S)Nc2ccc(N3CCOCC3)c(Cl)c2)cc1[N+](=O)[O-]	HPGD block 8.91µM, PNC inhibitor -100.0
CC(=O)N(Cc1c(C)nn(-c2ccccc2)c1Cl)c1ccc(Cl)cc1	PNC inhibitor inconclusive
Cc1cccc(Cn2nnc3c2C(=O)c2ccccc2C3=O)c1	HttQ103 aggreg inconclusive, HPGD block 14µM
COCCCCCCCCCCCC(=O)O	none (no result: HttQ103 aggreg, PNC inhibitor)
Cc1nn(-c2cccc(Cl)c2)c(Cl)c1/C=N/NC(=O)c1cccnc1	PNC inhibitor -86.5
N#Cc1cc(-c2ccccc2)nn1-c1ccccc1	ALDH1A1 block 22µM, HPGD block 13µM
Cc1ccc(NC(=O)CCl)c(C)c1	ALDH1A1 block 0.28µM, HttQ103 aggreg inconclusive (no result: HPGD block, PNC inhibitor)
Cc1ccc(NC(=O)C(=O)NCCOc2ccc(Cl)cc2)c(C)c1	none
Cc1cc(C)cc(N(C(=O)c2ccccn2)C(C(=O)NC2CCCCC2)c2cccs2)c1 (configuration not stated)	none
c1ccc(Cn2nnnc2C(c2cccs2)N2CCCCCC2)cc1 (configuration not stated)	ALDH1A1 block 14.1µM
Cc1cnc(-c2nnc(N(C)C(=O)c3ccncc3)s2)cn1	none (no result: ALDH1A1 block, HttQ103 aggreg, CBFb-RUNX1 inh, HPGD block, PNC inhibitor)
O=C(O)c1cc(-c2ccc(-c3ccccc3)cc2)nc2cc3ccccc3cc12	none (no result: HttQ103 aggreg, CBFb-RUNX1 inh, PNC inhibitor)
CC(C)c1ccc(S(=O)(=O)/N=C2/C=CC(=O)c3ccccc32)cc1	ALDH1A1 block 25.1µM, HttQ103 aggreg inconclusive, CBFb-RUNX1 inh inconclusive (no result: HPGD block, PNC inhibitor)
O=C(NCCC1=CCCCC1)C1CCN(S(=O)(=O)N2CCCC2)CC1	ALDH1A1 block inconclusive (no result: HPGD block, PNC inhibitor)
COc1ccc(OC)c(S(=O)(=O)N2CCN(c3c(C)cccc3C)CC2)c1	ALDH1A1 block 14µM
CCNc1ncc2nc(-c3ccc(Cl)cc3)c(=O)n(CCC#N)c2n1	ALDH1A1 block inconclusive (no result: HttQ103 aggreg, CBFb-RUNX1 inh, HPGD block, PNC inhibitor)
O=C1CN(C(=O)CSc2nc(-c3ccc(Cl)cc3)cs2)c2ccccc2N1	HPGD block 13µM, PNC inhibitor -113 (no result: HTT ATP protect)
CC1CC(=O)NN=C1c1ccc(NCCO)c([N+](=O)[O-])c1 (configuration not stated)	none
COc1cccc(/C=C2\SC(=O)N(CCC(=O)NNC(=O)c3cccc(Cl)c3)C2=O)c1	PNC inhibitor -86
COc1ccc(N=C2SC(CC(=O)Nc3ccccc3F)C(=O)N2Cc2ccco2)cc1 (configuration not stated)	ALDH1A1 block 2.5µM
CC1=CC(=O)C2=C(C)CCC3C(C)C(=O)OC3C12 (configuration not stated)	ALDH1A1 block inconclusive (no result: HttQ103 aggreg, PNC inhibitor)
Cc1ccccc1-c1cncnc1NCc1cccs1	ALDH1A1 block inconclusive (no result: HttQ103 aggreg, CBFb-RUNX1 inh, HPGD block, PNC inhibitor)
CCn1c(CSc2nc(C)cc(C)n2)nnc1SCC(=O)Nc1ccccc1	PNC inhibitor inconclusive
N#Cc1c(C(F)(F)F)cc(-c2ccccc2)nc1SCc1nc(N)nc(N2CCOCC2)n1	none
CC1(C)CC(=O)C2=C(C1)OC1=C(C(=O)CC(C)(C)C1)C2c1ccc(O)cc1O	ALDH1A1 block 0.89µM, HttQ103 aggreg inconclusive, HPGD block 3.2µM
O=C(COC(=O)C1CCN(S(=O)(=O)c2cccs2)CC1)Nc1ccc(F)cc1F	none (no result: ALDH1A1 block, HPGD block, PNC inhibitor)
O=C(O)Cn1c(=O)oc2cc(S(=O)(=O)N3CCOCC3)ccc21	none (no result: ALDH1A1 block, HttQ103 aggreg, CBFb-RUNX1 inh, HPGD block, PNC inhibitor)
CN1C(=O)C2(OCC(COc3ccc(Cl)cc3)O2)c2ccccc21 (configuration not stated)	HttQ103 aggreg 1µM
CNC(=O)CSc1nnc(-c2ccccc2)n1C	none (no result: HPGD block, PNC inhibitor)
CCOc1ccc(S(=O)(=O)n2cnc3cc(C)c(C)cc32)cc1	HttQ103 aggreg 11µM
Cc1ccccc1OCCSc1nc(N(C)C)nc(N(C)C)n1	PNC inhibitor inconclusive (no result: HTT ATP protect)
COc1cccc(-c2nc(CS(=O)(=O)CC(=O)Nc3cc(C)ccc3C)c(C)o2)c1	PNC inhibitor -119.3
CC(=O)Nc1cccc2c1OCCO2	none
S=c1[nH]nc(-c2cc(-c3ccco3)[nH]n2)n1-c1ccccc1Cl	ALDH1A1 block 7.08µM, HPGD block 31.6µM (no result: CBFb-RUNX1 inh)
CCCC(=O)Nc1sc(C)c(C)c1C#N	ALDH1A1 block inconclusive (no result: HTT ATP protect, HttQ103 aggreg, HPGD block, PNC inhibitor)
O=C(CSc1n[nH]c(-c2cc(Cl)ccc2Cl)n1)NCCN1C(=O)CSC1=O	HPGD block 15.8µM
Cc1ccsc1/C=C1/SC(N2CC(C)OC(C)C2)=NC1=O (configuration not stated)	ALDH1A1 block 11µM, HttQ103 aggreg inconclusive, HPGD block 32µM
COc1ccc(C(=O)Nc2ccc(C3=NNC(=O)CC3C)cc2NC(=O)c2ccc(OC)cc2)cc1 (configuration not stated)	ALDH1A1 block 2µM (no result: HPGD block, PNC inhibitor)
Cc1nc(SCc2cccc(F)c2)c2oc3ccccc3c2n1	none (no result: ALDH1A1 block, HPGD block, PNC inhibitor)
Cn1c(SCC(=O)Nc2ccc3c(c2)oc2ccccc23)nnc1-c1ccccc1	ALDH1A1 block 25µM
O=C(CSc1nnc(-c2cccs2)n1CC1CCCO1)c1cc2ccccc2o1 (configuration not stated)	ALDH1A1 block 28µM, HPGD block inconclusive
CCOc1cccc2oc(-c3ccccc3Cl)cc(=O)c12	HPGD block 45µM (no result: HttQ103 aggreg, PNC inhibitor)
Cc1ccc(C)c(S(=O)(=O)N2CCN(CC(=O)Nc3ccc4c(c3)CCC4)CC2)c1	none
CC(C)C[C@@H](CC(=O)N[C@@H](CCC(=O)O)CC(=O)O)NC(=O)[C@@H]1CCCC[C@H]1NC(=O)C[C@H](CCCN)NC(=O)C[C@H](Cc1c[nH]c2ccccc12)NC(=O)[C@@H]1CCCC[C@H]1N	none (no result: HttQ103 aggreg, PNC inhibitor)
